Experimental data published in PubChem BioAssay AID485317 (Broad Institute, 2010).
Screen size: about 290,000 compounds; about 11,000 (3.8%) were called active. The sample holds actives, similar compounds and a random draw of the others, so the mix is not that of the screen. A number with no mark means an inactive call.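 How the source made its calls: active means mean replicate inhibition above about 79%, with every replicate also reaching it (limit read from the data); inconclusive means only one of the two criteria met; inactive means mean below limit and not every replicate reaching it.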

Each compound was assayed against FAD-linked sulfhydryl oxidase ALR (Homo sapiens) (UniProt P55789) (assay: inhibitors of human ALR sulfhydryl oxidase, primary screen, biochemical, H2O2 detection, HRP-luminol luminescence, single point (AID 485317)). Conditions: purified ALR, DTT oxidation, hits give high values, concentration not given here.
FAD-linked sulfhydryl oxidase ALR (Homo sapiens), sequence (P55789 whole entry, looked up): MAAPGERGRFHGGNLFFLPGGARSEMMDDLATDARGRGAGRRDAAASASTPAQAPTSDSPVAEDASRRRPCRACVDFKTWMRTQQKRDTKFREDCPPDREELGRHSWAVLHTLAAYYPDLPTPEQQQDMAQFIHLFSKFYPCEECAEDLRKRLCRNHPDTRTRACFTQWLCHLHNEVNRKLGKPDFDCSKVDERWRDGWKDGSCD

Row | SMILES | inhibition
1 | O=C(CN1CCOCC1)Nc1cc(Cl)ccc1Cl | -11.6%
2 | COc1ccc(S(=O)(=O)/N=C2\C=C(NS(=O)(=O)c3ccccc3)C(=O)c3ccccc32)cc1 | 87.5% (active)
3 | Cc1ccc(Cn2c(SCC(=O)N/N=C/c3ccccc3OCC(=O)O)nc3ccccc32)cc1 | -5.09%
4 | O=C(NCc1ccccc1CN1CCCC1)c1cccc(S(=O)(=O)Nc2ccc(F)cc2)c1 | -1.54%
5 | Cc1ccc(C(=O)OCC(=O)N2CC(C)CC(C)C2)cc1S(=O)(=O)N1CCCCC1 (stereo not drawn) | -62.3%
6 | CC(C)Cn1c(N)c(C(=O)COC(=O)C2CCCN2C(=O)c2cccs2)c(=O)n(C)c1=O (stereo not drawn) | -23.1%
7 | COc1ccc(N2CCN(C(=O)CNC(=O)c3ccc(C(C)(C)C)cc3)CC2)cc1 | -2.48%
8 | Cc1noc(NS(=O)(=O)c2ccc(NC(=O)C34CCC(CC3)C4)cc2)c1C | 6.47%
9 | Cc1ccc(NC(=O)COc2coc(CN3CCc4ccccc4C3)cc2=O)cc1Cl | -8.1%
10 | CC1=NNC(=O)C1Cc1c(Cl)cccc1Cl (stereo not drawn) | 13.8%
11 | Cc1cc(NC(=O)CSCc2ccccc2C)no1 | 29%
12 | COc1ccc(OCC(=O)N2CCN(C(=O)c3cccs3)CC2)cc1 | -3.05%
13 | COCCCn1c(SCC(=O)Nc2ccccc2)nnc1-c1ccncc1 | -6.22%
14 | O=C(/C=C/c1ccccc1)c1ccoc1 | 13.2%
15 | CCn1nc(C(=O)Nc2ccc(N3CCOCC3)cc2)c2ccccc2c1=O | -11.2%
16 | COc1cc(NC(=O)CSC(=S)N2CCCC2)c(OC)cc1Cl | -2.05%
17 | CCOc1ccc(NC(=O)CN(C)C(=O)Cc2sc(C)nc2-c2ccc(F)cc2)cc1OCC | -2.09%
18 | Clc1ccccc1SCc1nc2ccccc2[nH]1 | -0.577%
19 | CN1/C(=C\C(=O)c2cccnc2Cl)C(C)(C)c2ccccc21 | -13.8%
20 | CCOC(=O)/C=C/c1ccc(C(F)(F)F)cc1S(=O)(=O)NC(C)(C)C | 20.8%
21 | COc1ccc2cc(CCl)c(Cl)nc2c1 | 98% (active)
22 | COc1ccc(NS(=O)(=O)c2ccc(F)cc2F)cn1 | -5.33%

Row | SMILES | inhibition
23 | COc1ccc(-c2nn(-c3ccccc3)cc2/C=C\C(=O)Nc2ccc(C(=O)O)cc2)cc1 | -2.34%
24 | CCOc1ccc(CCNC(=O)C2=C(C)C(=O)OC23CCC(C)CC3)cc1OCC (stereo not drawn) | -1.93%
25 | COc1ccccc1-c1nnc2n1N=C(c1ccc(OC(F)F)c(OCC3CC3)c1)CS2 | 0.875%
26 | Cc1noc(NS(=O)(=O)c2ccc(N/C=C/C(=O)c3ccccc3)cc2)c1C | 85.4% (active)
27 | CN(Cc1ccccc1)C(=O)CCc1ccccc1 | 26.4%
28 | Cc1ccc2nc(C)cc(N/N=C/c3ccc(F)cc3)c2c1 | 68.2%
29 | COc1cccc(NC(=O)C(=O)c2cn(CC(=O)N3CCOCC3)c3ccccc23)c1 | 4.42%
30 | O=C(c1cc(-c2ccc(O)cc2)on1)N1CCCc2ccccc21 | 98.8% (active)
31 | O=C(/C=C\c1cn(-c2ccccc2)nc1-c1cccs1)N1CCOCC1 | -5.03%
32 | Cc1ccccc1N1CC(C(=O)Nc2ccc(S(=O)(=O)N3CCCC3)cc2)CC1=O (stereo not drawn) | -9.58%
33 | CN(C)CCn1c2c(c(SCC(=O)Nc3ccccc3C(F)(F)F)nc1=O)CCCC2 | 0.246%
34 | CC(C)(C)OC(=O)NCCCCCNC(=O)c1[nH]cnc1C(=O)Nc1nccs1 | -6.55%
35 | CC(C)CCNc1nc(N2CCCC2)c2c(c1C#N)CCN(C)C2 | 89.2% (active)
36 | Cc1ccc(C)c(Cn2nnc3c(=O)[nH]c(C(=O)Nc4ccc(F)cc4)nc32)c1 | 95.6% (active)
37 | O=C(COC(=O)/C=C/c1cccc(Cl)c1)NCc1cccs1 | -15.2%
38 | CC(=O)N1CCOc2ccc(S(=O)(=O)N3CCN(c4cccc(C(F)(F)F)c4)CC3)cc21 | -1.95%
39 | CC(Oc1ccc(F)cc1)C(=O)Nc1cc(S(=O)(=O)N2CCOCC2)ccc1N1CCN(C)CC1 (stereo not drawn) | 24.9%
40 | CCOC(=O)c1cccc(NC(=O)CCc2nnc3ccc(N4CCOCC4)nn23)c1 | 26.9%
41 | COc1ccc(C(=O)Nc2ccc(N3CCC(C)CC3)cc2)cc1Br | -4.62%
42 | Cc1[nH]n(-c2ccc([N+](=O)[O-])cc2)c(=O)c1C=NCCN1CCN(C(=O)c2ccccc2F)CC1 | -0.584%
43 | CC(=O)NC1C(OCc2ccccc2)OC(COC(C)=O)C(OC(C)=O)C1OC(C)=O (stereo not drawn) | -6.67%
44 | CC(=O)CC(CC(=O)NC1CCCCC1)c1ccccc1 (stereo not drawn) | -6.14%

Row | SMILES | inhibition
45 | O=S(=O)(c1ccc(Cl)cc1)c1nc(-c2ccco2)oc1N1CCCCC1 | 5.77%
46 | CCCCCCSc1ccc([C@@H]2[C@H]3C(=O)N(CC)C(=O)[C@H]3[C@]3(C(=O)OC)CCCCN23)cc1 | 3.32%
47 | COc1cc(N/C=C2\CC(=O)NC(C)=C2C#N)cc(OC)c1OC | 97.1% (active)
48 | CC(C)n1c(-c2cccs2)nc2ccccc21 | -15.2%
49 | CCCCCCc1cc2cc(-c3nnc(-c4ccccc4)o3)c(=O)oc2cc1O | 1.08%
50 | Cc1ccn(CCC(=O)N2c3ccccc3CC2C)n1 (stereo not drawn) | -7.69%
51 | CCc1ccc(C(=O)NC(=S)Nc2ccccc2N2CCOCC2)cc1 | -1.76%
52 | Cc1ccc(C(=O)NCC(=O)NC2CC2)cc1 | 0.292%
53 | Cc1c(OC(C)C(=O)N[C@@H](Cc2ccccc2)C(=O)O)ccc2c3c(c(=O)oc12)CCCC3 (stereo partly drawn) | 86.8% (active)
54 | CN(C)c1ccc(/C=N\S(=O)(=O)c2ccccc2)cc1 | 0.19%
55 | O=C(c1cccs1)N1CCC(c2nc3ccccc3s2)CC1 | 98.7% (active)
56 | Cc1ccc(C(=O)NCCNC(=O)c2ccccc2)cc1 | -3.69%
57 | COc1ccccc1NC(=O)CSc1nc2sc3c(c2c(=O)n1-c1ccccc1)CCN(C)C3 | 99% (active)
58 | Cc1ccc(NC(=O)C(c2ccccc2)N2CCN(C(=O)c3ccco3)CC2)cc1 (stereo not drawn) | -2.06%
59 | Cc1ccc(Oc2ccc(N)cc2)cc1 | 98.9% (active)
60 | Cc1ccc(N2C(=O)SC(N(CC(=O)O)c3ccc(C)cc3)C2=O)cc1 (stereo not drawn) | 0.583%
61 | O=C(CC(=O)Nc1ccc(Cl)c(Cl)c1)N/N=C/c1ccc(O)cc1 | 98.1% (active)
62 | O=C(Nc1ccc(F)c([N+](=O)[O-])c1)C1CCCO1 (stereo not drawn) | -26.1%
63 | COc1cc2ccccc2cc1C(=O)Nc1nc(C)c(C(C)=O)s1 | -3.67%
64 | O=C(OCC(=O)N1CCCCC1)c1ccc(OC(F)(F)F)cc1 | -5.55%
65 | Cc1ccc(O)c(CNc2nc3ccccc3n2C)c1 | 90.7% (active)
66 | O=C(COC(=O)C1CCCO1)Nc1nc(-c2ccc(F)cc2)cs1 (stereo not drawn) | -4.39%

Row | SMILES | inhibition
67 | COc1cc(/C=N/NC(=O)c2cc(C)n(-c3ccc(F)cc3)c2C)cc(OC)c1O | 64%
68 | COc1ccc(/C=C2\SC(=O)N(CCC(=O)NC3CCS(=O)(=O)C3)C2=O)cc1 (stereo not drawn) | -3.27%
69 | COc1ccc(S(=O)(=O)Nc2ccc3c(c2)OCO3)cc1Cl | 9.92%
70 | Cc1cc(SCC(=O)c2ccccc2)nc(SCC(=O)c2ccccc2)n1 | 1.19%
71 | CC(C)c1ccc(Nc2nnc(SCC(=O)c3nnc(-c4ccccc4)o3)s2)cc1 | 98.1% (active)
72 | Cc1cccc(N(CC(O)CN(C)C)S(=O)(=O)c2ccccc2)c1 (stereo not drawn) | -4.54%
73 | O=C(O)c1ccccc1C(=O)Nc1ccccc1[N+](=O)[O-] | -2.15%
74 | CC(=O)N1CC(=O)N(CC(=O)Nc2ccc(Br)cc2)C1=S | 99.4% (active)
75 | Cc1ccn2c(=O)nc(SCC(=O)NCc3ccc4c(c3)OCO4)nc2c1 | -1.9%
76 | Cc1nc2ccc(C(=O)O)cc2[nH]1 | -25.4%
77 | OCCn1c(-c2ccccc2)csc1=Nc1ccccc1 | 99% (active)
78 | CSCCC1NC(=O)N(CC(=O)Nc2cccc(S(=O)(=O)N3CCCCCC3)c2)C1=O (stereo not drawn) | 9.93%
79 | CCOc1cc(C(=O)Nc2ccc(S(=O)(=O)Nc3cnc4ccccc4n3)cc2)cc(OCC)c1OCC | 27.5%
80 | O=C(c1cc(-c2ccc(Cl)s2)nc2ccccc12)N1CCOCC1 | -1.66%
81 | O=C(COC(=O)c1cccnc1Cl)NC(=O)NC1CCCCC1 | -0.213%
82 | NC(=O)c1c(NC(=O)c2ccccc2)sc2c1CCCC2 | -3.69%
83 | CCCCN(C(=O)C1CCC1)c1c(N)n(Cc2ccccc2)c(=O)[nH]c1=O | 7.79%
84 | Cc1[nH]c2ccccc2c1C(=O)CN1CC(C)CC(C)C1 (stereo not drawn) | -7.59%
85 | O=C(COc1ccccc1)N1CCc2ccccc2C1 | -0.403%
86 | CC(C)(C)OC(=O)C[C@@H]1C/C=C\C[C@H](CC(=O)N[C@@H](CO)Cc2ccccc2)C(=O)N[C@H](Cc2ccccc2)COC1=O | -0.505%
87 | O=C(Nc1cccc2c1CCCC2)c1ccc(F)cc1 | -21.6%
88 | Cc1cc(C)c(C#N)c(SCC(=O)Nc2ccccc2)n1 | -3.28%
